Compound activity from PubChem BioAssay.
Tgondii IFNg – blocks Toxoplasma gondii growth in the presence of IFN-gamma; AID 1259416; 69,000 tested, 3.8% active; activity change, negative = inhibition, % (test concentration not listed); Toxoplasma gondii growth in IFN-gamma-treated host cells; stronger effect = lower value; in the data active means activity change below about -70%, passing the limit was not always enough;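 further: host cells are HeLa cells infected with Toxoplasma gondii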
The depositor's hits bear a star; i = inactive; ! = not active in a repeat. This excerpt belongs to a sample that is enriched for hits.

SMILES | Tgondii IFNg
Cc1c(C(=O)NCCCN2CC(C)CC(C)C2)oc2ccc3c(c12)C(O)CC1(CCCCC1)O3 (stereo unspecified) | -112*
Cc1ccc(CNC(=O)Cn2ncc3c(N4CCN(c5ccccn5)CC4)ncnc32)cc1 | -97*
CCN1CC(CNC(=O)c2cc(NC(=O)C(C)C)cc3nc(C)n(Cc4ccccc4)c23)CC1=O (stereo unspecified) | 0
Cc1oc(-c2ccccc2)nc1Cc1noc(-c2ccncc2)n1 | 7
NCCN1CCOC(CC(=O)Nc2cc(Cl)cc(Cl)c2)C1=O (stereo unspecified) | 30
CO[C@H]1CN(C)C(=O)c2cc(NC(=O)c3ccc(Oc4ccccc4)cc3)ccc2OC[C@@H](C)NC[C@@H]1C | -114*
CCOc1ccccc1NC(=O)c1c(O)c2cccnc2n(-c2ccc(F)cc2)c1=O | 65
Cc1cn(CC(=O)N2CCCC(N(C)CCc3ccccc3)C2)c(=O)[nH]c1=O (stereo unspecified) | 10
O=c1nc(Nc2ccc(OC(F)(F)F)cc2)c2ccccc2o1 | -62
CN1Cc2ncn(CC3CC3)c2C(COCC2CCOCC2)C1 (stereo unspecified) | 4
CCOC(=O)CSc1nc2ccccc2n1CC(=O)Nc1ccccc1-c1ccccc1 | -15
CC(C)Cc1cc(C(=O)N(Cc2ccccn2)CC2CCCO2)n(C)n1 (stereo unspecified) | -3
COc1ccc(C2c3[nH]c4ccccc4c3CCN2C(=O)c2cccnc2)cc1 (stereo unspecified) | 256
COc1ccccc1Nc1nc(-c2nnc(-c3cccc(C)c3)o2)nc2ccccc12 | -86*
CN(Cc1cc(-c2ccccc2)on1)C(=O)CCc1cn2ccccc2n1 | 172
CSc1nn(-c2ccccc2)cc1C(=O)Sc1ccccn1 | 27
Cc1csc(NC(=O)c2c(O)c3ccccc3[nH]c2=O)n1 | 54
Cc1oc(-c2ccc(NC(=O)c3cccc(C(F)(F)F)c3)cc2)nc1Cn1cccn1 | -49
COc1cccc(-c2nc3cnccn3c2NCCC(=O)NC2CCN(C)CC2)c1 | -18
CC(C)C(CNC(=O)c1ccc(N2CCCCC2)cc1)N1CCOCC1 (stereo unspecified) | 5
Cc1ccc(S(=O)(=O)Nc2ccc3c(c2)C(=O)N([C@@H](C)CO)C[C@@H](C)[C@@H](CN(C)Cc2ccc(C(F)(F)F)cc2)O3)cc1 | -17
Cc1cnc2c(C(=O)NC(Cn3ccnc3)C(C)C)cnn2c1 (stereo unspecified) | 6
O=C(CN1C(=O)CCc2cc(S(=O)(=O)N3CCCC3)ccc21)Nc1cccc(Cl)c1 | -103*
COc1cc2c(c(OC)c1OC)-c1ccc(OC)c(=O)cc1[C@@H](NC(C)=O)CC2 | -72*!
NC(=O)c1sc(-c2ccsc2)cc1NC(=O)c1cccs1 | -42
SMILES | Tgondii IFNg
CCN1c2cc(C)ccc2-n2cccc2C12CCN(C(=O)Nc1ccc(Cl)cc1)CC2 | 252
S=C(CCC(=S)Nc1ccc(Cl)cc1)Nc1ccc(Cl)cc1 | -15
CC(NS(=O)(=O)c1ccc2c(c1)n(C)c(=O)n2C)c1nc2ccccc2s1 (stereo unspecified) | 19
Cc1cnc(C(=O)N2CCC3(CC2)C(=O)NCCN3CC(C)C)cn1 | -32
C[C@@H]1CCCCO[C@H](CN(C)C(=O)c2ccncc2)[C@@H](C)CN([C@H](C)CO)C(=O)c2cc(NS(=O)(=O)c3cccs3)ccc2O1 | 76
CCOc1ccccc1NC(=O)c1nc(Nc2ccc(Cl)cc2)c2ccccc2n1 | -64
COc1cccc(-c2nc3c(s2)CN(C(=O)Nc2ccc(Br)cc2)CC3)c1 | -36
COc1ccc(NC(=O)c2c(NS(=O)(=O)c3ccc(C)cc3)csc2C)cc1 | 14
Cc1cccc(-c2ccc(C3[C@@H]4CN(C(=O)c5ccncc5)C[C@H]3N4)cc2)c1 (stereo partly specified) | -7
CCc1cnc(N2CCC3(CC2)OC(C(=O)NCC(C)C)Cn2ccnc23)nc1 (stereo unspecified) | -103*
COc1cccc(S(=O)(=O)Nc2ccc3c(c2)C(=O)N(C)C[C@@H](OC)[C@H](C)CN(Cc2ccccc2F)[C@H](C)CO3)c1 | -97*
Cc1ccc(-c2cc(O)c3c(c2)CN(C(=O)c2cccc(F)c2)CCO3)s1 | -70*
CC(COc1ccccc1)N(CCCl)Cc1ccccc1 (stereo unspecified) | 5
CC(=O)c1c(C)nn(CC(=O)N2CCC(c3noc(-c4ccncc4)n3)CC2)c1C | -26
CCOC(=O)c1oc2ccc(CNC3CCCCC3)c(Cl)c2c1C | -9
CC(C)C(=O)c1cc(-c2cnc(NCc3ccccc3)nc2)cn1C | 123
COc1ccc(S(=O)(=O)Nc2ccc3c(c2)C(=O)N([C@H](C)CO)C[C@H](C)[C@H](CN(C)Cc2ccc(C(F)(F)F)cc2)OCCCC[C@H](C)O3)cc1 | -111*
NC(=O)c1cccc(CC2CCN(C(=O)CCN3CCCCCC3=O)C2)c1 (stereo unspecified) | -66
OC(CCCc1ccccc1)(c1ccc(Cl)cc1)c1ccc(Cl)cc1 | -80*
CN(Cc1cc2ccccc2s1)C(=O)c1cc(CN2CCOCC2)on1 | -1
O=C(Cn1ncc2c(N3CCN(c4ccccn4)CC3)ncnc21)Nc1cccc(Br)c1 | -99*
O=C(CN1CCC2(CCC1=O)NC(=O)c1ccccc1N2)NCc1ccc2c(c1)OCO2 (stereo unspecified) | -13
COCC1(CNC(=O)CC(=O)Nc2ccc(C)cc2)CC1 | 23
Nc1ccccc1Nc1nc2ccccc2[nH]1 | -17
COc1cc2oc(-c3ccc(O)cc3)cc(=O)c2c(OC)c1O | -82*
SMILES | Tgondii IFNg
CCCN1CCc2nc(SCc3nc(-c4cccc(Cl)c4)oc3C)[nH]c(=O)c2C1 | 13
COC1CCCC(C(=O)N2CCC3(CC2)C(=O)Nc2ccc(-c4ccc(C(C)=O)cc4)cc23)C1 (stereo unspecified) | -86*
CC(=O)Nc1cccc(-c2cnn3cccnc23)c1 | -50
COCCn1ccnc1C1CC(=O)Nc2cc(O)c(C)cc21 (stereo unspecified) | -1
Cc1ccc(NC(=O)C2CCCCC2C(=O)O)cc1Cl (stereo unspecified) | -4
CCc1cc(C(=O)Cc2nc3ccccc3s2)c(O)cc1O | 96
Cc1ccc2c(c1)CCCN2C(=O)CN(Cc1ccccn1)CC1CCCO1 (stereo unspecified) | 7
CCOc1cccc2sc(NC(=O)c3nc4ccccc4n(C)c3=O)nc12 | -22
CN(Cc1cccnc1)C1CCN(C(=O)c2ccccn2)C(C(=O)O)C1 (stereo unspecified) | -74*
Cc1nc(-c2ccccc2)sc1CCNC(=O)C(=O)Nc1ccc(Cl)cc1 | 145
CCO[C@H]1CN(S(=O)(=O)c2cccnc2)[C@H]2CCCO[C@@H]12 | -4
Cc1cccc(C(=O)N2CCc3ncnc(C4CCOC4)c3CC2)n1 (stereo unspecified) | 191
C(=C/c1ccc2ccccc2n1)/c1ccc2c(c1)OCO2 | -94*
CCOc1ccc(-c2c(-c3ccccc3)ncn2CCC(N)=O)cn1 | -1
COc1ccc(-c2nc(C)c(CCNS(=O)(=O)c3ccc4ccccc4c3)s2)cc1OC | -29
O=C1N(Cc2ccccn2)C(=O)C2(CCN(Cc3ccc4ncccc4c3)CC2)N1Cc1ccccc1 | -6
O=C(Nc1ccc(OC(F)(F)F)cc1)c1cscc1Sc1ccc(Cl)cc1 | -52
O=C(c1ccccc1C1CCNC1)N1CCN(c2ccc(F)cc2)CC1 (stereo unspecified) | -20
CCCc1cc(=O)n2[nH]c(C(F)(F)F)c(-c3ccc(OC)cc3)c2n1 | -27
COc1ccc(CCN(C)C2CCCN(c3ncnc4[nH]ccc34)C2)cc1OC (stereo unspecified) | 4
N#Cc1cccc(-c2ccc(C3[C@@H]4CN(C(=O)C5CCOCC5)C[C@H]3N4)cc2)c1 (stereo partly specified) | -10
Cc1ccsc1CN(C)Cc1ccc(C(=O)Nc2cnn(C)c2)cc1 | -84*
O=C(c1cccs1)N(CCN1CCOCC1)C1CCN(c2ccc3c(c2)OCO3)CC1 | -53
COCCn1nnnc1C(C(C)C)N1CCC(Cc2ccccc2)CC1 (stereo unspecified) | -2
CCc1nc(Cn2ccnc2-c2ccnn2-c2ccccc2)no1 | -51
CC(C)C1CN(C(=O)CCc2ccc(=O)[nH]n2)CCCN1CC1CC1 (stereo unspecified) | 42
O=C(Cn1ncc2c(N3CCN(c4ccccc4)CC3)ncnc21)Nc1cccc(Cl)c1 | 31
CC1CCCN(S(=O)(=O)N(C)Cc2nnc(-c3ccccc3)o2)C1 (stereo unspecified) | 10
CCOc1ccc2[nH]c(=O)c(CNCCO)cc2c1 | -101*
